# Data from PubChem BioAssay (NCATS).
# Several values for one entry are separate records, joined by “and”; a condition that tells them apart may be missing. Equal entries are not always repeated. Results filed as inconclusive are left out. A call without a number means that no potency is given here. Activity calls are given as the source filed them. Unless noted, calls come from the whole dose curve; as a rule, active = well fitted curve in the direction sought with a large enough effect; inconclusive = small, poorly fitted or top-dose-only effect, or another doubt; inactive = no such curve, though single readings can be large; an effect the other way counts as inactive or inconclusive.
# Experiments:
# [1] = tested on: HIV-1 nucleocapsid protein NCp7 (binding to TG oligonucleotide); assay: HIV Nucleocapsid (AID 346; call rule not given here;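 note: potency is the fitted concentration of half-maximal effect; potency is for inhibitors that block NC binding and lower polarization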); conditions: HIV-1 NC / fluorescein-TGTGTGTG probe, fluorescence polarization
# Method in brief: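 Fluorescence polarization binding of 100 nM HIV-1 NC to 10 nM fluorescein-labelled TG4xF oligonucleotide. Buffer was Hepes pH 7.5 with 250mM NaCl, 1uM ZnCl2, TCEP and 2-mercaptoethanol. Compounds were incubated 1 hr at room temperature before the read.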
# [2] = molecular target: Lysosomal acid glucosylceramidase (Homo sapiens) (UniProt P04062); assay: Glucocerebrosidase-p2 (AID 348; in the data active = potency below about 10 µM; note: potency is the fitted concentration of half-maximal effect); conditions: purified GBA, blue fluorogenic substrate, 40 min
# Chain of Lysosomal acid glucosylceramidase (Homo sapiens) (P04062 whole entry, looked up): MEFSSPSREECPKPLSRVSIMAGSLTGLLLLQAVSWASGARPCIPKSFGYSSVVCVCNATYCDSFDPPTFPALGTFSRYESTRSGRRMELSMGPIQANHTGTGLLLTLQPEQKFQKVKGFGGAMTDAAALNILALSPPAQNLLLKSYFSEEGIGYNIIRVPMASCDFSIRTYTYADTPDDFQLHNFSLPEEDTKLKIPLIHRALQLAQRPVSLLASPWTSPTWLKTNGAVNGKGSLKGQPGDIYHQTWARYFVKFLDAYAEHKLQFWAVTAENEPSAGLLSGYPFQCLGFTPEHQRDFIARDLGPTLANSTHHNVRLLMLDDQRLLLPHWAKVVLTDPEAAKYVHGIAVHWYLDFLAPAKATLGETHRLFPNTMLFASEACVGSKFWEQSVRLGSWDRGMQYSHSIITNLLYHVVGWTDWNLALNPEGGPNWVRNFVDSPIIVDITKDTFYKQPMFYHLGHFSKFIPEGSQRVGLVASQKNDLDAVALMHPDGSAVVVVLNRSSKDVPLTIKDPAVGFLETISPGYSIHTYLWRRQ
# Method in brief: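 Compounds titrated from 0.6 nM upwards against 0.2 nM enzyme in pH 5.9 citric acid/KH2PO4, taurocholate, tween-20; blue fluorogenic substrate 80 uM, 40 min room temperature, stopped and read Ex 365/Em 440 for AC50.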
# [3] = Cell Viability - N2a (AID 540); conditions: N2a mouse neuroblastoma cell viability; at 92.2 µM (top of the series);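 note: cells exposed to compound for 40 h at 37 °C; nearly all actives have a fitted effect of over 45% in size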
# Method in brief: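 First, 1500 N2a cells per well incubate 5 hr at 37 °C; next, compounds are added and incubated 40 hr at 37 °C; finally CellTiter-Glo is added and luminescence read after 20 min, with AC50 derived by Hill modeling.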
# [4] = Cellular Toxicity (caspase-3) Jurkat (AID 655); conditions: Jurkat caspase-3 activation, luminescence, DMSO = 0%, tamoxifen = 100%; at 92.2 µM (top of the series);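 note: cells exposed to compound for 16 h at 37 °C before reading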
# Method in brief: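 Jurkat cells (5000/well) in complete medium exposed 16 h at 37 C; caspase-3/7 activity read by Caspase-Glo luminescence after 20 min at room temperature. Normalized to DMSO and 100 uM tamoxifen; AC50 from Hill fits.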
# [5] = MultiTox-Fluor Cytotoxicity Assay - LYMP1-002 - Live Cells (AID 955); conditions: LYMP1-002 lymphoblastoid live-cell protease fluorescence viability; series mostly up to 46.1 µM;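 note: cells exposed to compound for 16 hours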
# Method in brief: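 Cytotoxicity in the human lymphoblastoid line LYMP1-002 is measured as loss of live-cell protease activity after 16 h treatment in complete culture medium. AC50 is derived from Hill-equation fits of qHTS concentration-response data.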
# [6] = Cell Viability - LYMP2-009 (AID 968); conditions: LYMP2-009 lymphoblastoid cell viability; series mostly up to 92.2 µM;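 note: cells exposed to compound for 24 h at 37 °C; nearly all actives have a fitted effect of over 55% in size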
# [7] = Cell Viability - LYMP2-013 (AID 970); conditions: LYMP2-013 lymphoblastoid cells viability; series mostly up to 92.2 µM;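 note: cells exposed to compound for 24 h at 37 °C; nearly all actives have a fitted effect of over 55% in size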; note: potency is the fitted concentration of half-maximal effect
# Method in brief: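 Acute toxicity was measured in human lymphoblastoid cells (2500/well) exposed to compound titrations for 24 hr, with ATP luminescence (CellTiter-Glo) as read-out and AC50 fitted by Hill equation.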
# [8] = Cell Viability - LYMP2-015 (AID 971); conditions: LYMP2-015 lymphoblastoid cell viability; series mostly up to 92.2 µM; note: nearly all actives have a fitted effect of over 55% in size; note: potency is the fitted concentration of half-maximal effect
# Method in brief: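 Acute toxicity was scored as a concentration-dependent drop in intracellular ATP in lymphoblastoid cells after 24 hr compound exposure in complete medium. Detection used CellTiter-Glo luciferase luminescence.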
# [9] = Cell Viability - LYMP2-017 (AID 972); conditions: LYMP2-017 lymphoblastoid cell viability; series mostly up to 92.2 µM;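 note: cells exposed to compound for 24 hours at 37 °C; nearly all actives have a fitted effect of over 55% in size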
# Method in brief: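 Steps: plate 2500 lymphoblastoid cells per well; incubate 5 hr at 37 C; add compound across a concentration series and incubate 24 hr at 37 C; add CellTiter-Glo and read luminescence after 30 min at room temperature; fit Hill curves for AC50.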
# [10] = Cell Viability - LYMP2-019 (AID 973); conditions: LYMP2-019 lymphoblastoid cell line viability; series mostly up to 92.2 µM
# Method in brief: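 Cells plated at 2500/well and allowed 5 hr at 37 C before compound addition. After 24 hr incubation, CellTiter-Glo reagent was added, plates sat 30 min at room temperature, and luminescence was recorded.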
# [11] = Cell Viability - LYMP2-007 (AID 979); conditions: LYMP2-007 lymphoblastoid cell viability; series mostly up to 92.2 µM;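 note: cells exposed to compound for 24 h before reading; nearly all actives have a fitted effect of over 60% in size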; note: potency is the fitted concentration of half-maximal effect
# Method in brief: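 Acute toxicity is scored as a concentration-dependent fall in intracellular ATP in human lymphoblastoid cells treated 24 hr at 37 C, measured by luciferase luminescence; Hill-equation modelling yields AC50.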
# [12] = Cell Viability - LYMP2-008 (AID 980); conditions: LYMP2-008 lymphoblastoid cell viability, qHTS; series mostly up to 92.2 µM;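 note: cells exposed to compound for 24 h at 37 °C; nearly all actives have a fitted effect of over 60% in size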
# Method in brief: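 Acute cytotoxicity is scored as concentration-dependent loss of cellular ATP in a human lymphoblastoid line after 24 hr treatment at 37 C. ATP is quantified by luciferase luminescence.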
# [13] = Cell Viability - LYMP2-014 (AID 983); conditions: LYMP2-014 lymphoblastoid cells, viability qHTS; series mostly up to 92.2 µM;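 note: cells exposed to compound for 24 h at 37 °C; nearly all actives have a fitted effect of over 50% in size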
# Method in brief: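 Decrease in intracellular ATP after 24 hr treatment at 37 C, measured by luciferase luminescence, indicated cytotoxicity. Concentration-response data were fitted with the standard Hill equation to give AC50.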
# [14] = molecular target: Estrogen receptor (Homo sapiens) (UniProt P03372); assay: qHTS assay for small molecule agonists of estrogen receptor alpha signaling (AID 588514; calls by dose curve; note: nearly all actives have a fitted effect of over 70% in size); conditions: ER-alpha-UAS-bla HEK293, beta-lactamase ratio, 18 h; series mostly up to 76.8 µM
# Chain of Estrogen receptor (Homo sapiens) (P03372 whole entry, looked up): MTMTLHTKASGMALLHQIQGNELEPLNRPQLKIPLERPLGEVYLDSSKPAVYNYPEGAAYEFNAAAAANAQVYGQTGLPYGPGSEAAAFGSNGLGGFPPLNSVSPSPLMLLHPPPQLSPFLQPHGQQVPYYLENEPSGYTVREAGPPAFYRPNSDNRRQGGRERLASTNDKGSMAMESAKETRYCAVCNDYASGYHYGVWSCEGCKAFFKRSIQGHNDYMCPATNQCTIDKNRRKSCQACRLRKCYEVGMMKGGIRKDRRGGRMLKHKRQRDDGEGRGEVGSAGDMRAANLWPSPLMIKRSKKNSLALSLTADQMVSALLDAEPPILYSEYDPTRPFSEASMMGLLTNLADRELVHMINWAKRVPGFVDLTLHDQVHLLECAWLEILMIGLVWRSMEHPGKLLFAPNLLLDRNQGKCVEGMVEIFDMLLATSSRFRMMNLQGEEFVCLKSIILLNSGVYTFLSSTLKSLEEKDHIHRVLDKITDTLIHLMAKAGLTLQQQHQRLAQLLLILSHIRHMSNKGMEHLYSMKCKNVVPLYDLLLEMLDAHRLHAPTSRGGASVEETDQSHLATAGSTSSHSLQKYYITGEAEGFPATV
# Method in brief: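 Reporter-gene assay. […] controls beta-lactamase in HEK 293 GripTite cells; after 18 hrs with compound, CCF4 substrate is added for 2 hrs and fluorescence is read.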
# [15] = molecular target: Glucocorticoid receptor (Homo sapiens) (UniProt P04150); assay: qHTS assay for small molecule agonists of glucocorticoid receptor signaling (AID 588532; active = well fitted curve in the direction sought with a large enough effect in the signal ratio, with a control signal flat; the % refers to the signal ratio); conditions: HeLa MMTV-bla, beta-lactamase ratio, agonist, 18 h; hits give high values; percent of dexamethasone control, DMSO zero
# Chain of Glucocorticoid receptor (Homo sapiens) (P04150 whole entry, looked up): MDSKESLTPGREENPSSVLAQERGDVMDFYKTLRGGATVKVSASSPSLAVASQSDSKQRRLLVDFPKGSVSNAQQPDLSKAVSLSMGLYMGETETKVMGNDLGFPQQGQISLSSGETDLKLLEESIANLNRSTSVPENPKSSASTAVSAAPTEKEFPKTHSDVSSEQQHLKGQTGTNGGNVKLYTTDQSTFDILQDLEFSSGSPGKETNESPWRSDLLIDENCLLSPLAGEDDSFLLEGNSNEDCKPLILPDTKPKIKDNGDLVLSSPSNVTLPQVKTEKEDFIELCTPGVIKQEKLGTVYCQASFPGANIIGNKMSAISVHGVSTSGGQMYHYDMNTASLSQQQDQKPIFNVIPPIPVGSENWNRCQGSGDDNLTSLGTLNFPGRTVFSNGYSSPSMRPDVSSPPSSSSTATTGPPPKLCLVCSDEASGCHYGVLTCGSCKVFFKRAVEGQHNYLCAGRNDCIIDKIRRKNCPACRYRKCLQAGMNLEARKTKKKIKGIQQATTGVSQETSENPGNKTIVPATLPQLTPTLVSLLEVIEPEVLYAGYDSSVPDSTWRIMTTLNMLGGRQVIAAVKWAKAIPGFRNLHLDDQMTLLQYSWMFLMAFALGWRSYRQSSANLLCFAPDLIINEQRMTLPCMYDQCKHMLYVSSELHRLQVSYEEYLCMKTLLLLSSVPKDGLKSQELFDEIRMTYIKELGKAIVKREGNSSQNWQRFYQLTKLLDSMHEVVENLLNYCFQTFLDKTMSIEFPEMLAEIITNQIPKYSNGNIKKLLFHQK
# Method in brief: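 HeLa GRE-bla reporter cells; 18 h compound exposure at 37 C; 2 h CCF4 loading at room temperature; fluorescence at 460 and 530 nm; EC50 by Hill equation.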
# [16] = molecular target: Glucocorticoid receptor (Homo sapiens) (UniProt P04150); assay: qHTS assay for small molecule antagonists of glucocorticoid receptor signaling (AID 588533; active = well fitted inhibition curve with a large enough effect in the signal ratio, with a control signal flat, not every such curve was filed as active; the % refers to the signal ratio;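 note: cells stimulated with 2 nM dexamethasone as agonist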); conditions: HeLa MMTV-bla, GRE beta-lactamase ratio, antagonist mode, 18 h; series mostly up to 76.8 µM
# Method in brief: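 Antagonist-mode qHTS: compound titrations added to GRE-bla HeLa cells, then dexamethasone 2 nM final; 18 h, 37 C. CCF4 FRET fluorescence normalized to dexamethasone and DMSO; IC50 from Hill fit.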
# [17] = Cell Viability - SH-SY5Y (AID 544); conditions: SH-SY5Y neuroblastoma cell viability; viability change, negative = cytotoxic: at 92.2 µM (top of the series); note: potency is the fitted concentration of half-maximal effect
# Method in brief: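 Cytotoxicity is scored as a concentration-dependent fall in intracellular ATP in human SH-SY5Y cells treated 40 hr in complete culture medium. Potency is expressed as AC50 from a Hill equation fit.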
# [18] = Cell Viability - LYMP1-003 - Assay at 40 hr (AID 964); conditions: LYMP1-003 lymphoblastoid viability; series mostly up to 92.2 µM; note: nearly all actives have a fitted effect of over 60% in size; note: potency is the fitted concentration of half-maximal effect
# Method in brief: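 This qHTS cytotoxicity screen treats human lymphoblastoid cells (LYMP1-003) with compounds for 40 hr and quantifies cellular ATP via luciferase luminescence.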
# DFO2036 = assay: qHTS profiling for inhibitors of Plasmodium falciparum proliferation (AID 504749); note: nearly all actives have a fitted effect of over 60% in size; note: potency is the fitted concentration of half-maximal effect; conditions: P. falciparum in erythrocytes, SYBR Green DNA, 72 h; series mostly up to 28.7 µM
# Method in brief: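 Readout was DNA-dye fluorescence from lysed cultures, ex 485/em 535 nm. Parasitized red cells had grown 72 h with compound; data scaled between 0.29 uM artemisinin and DMSO wells and corrected using vehicle-only plates.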
# [19] = molecular target: Muscarinic acetylcholine receptor M1 (Rattus norvegicus) (UniProt P08482); assay: qHTS Assay for Antagonists of Acetylcholine Muscarinic M1 Receptor: Kinetic Measurement of Intracellular Calcium Response (AID 943); conditions: M1-expressing cells, kinetic intracellular calcium fluorescence; series mostly up to 35.3 µM; note: nearly all actives have a fitted effect of over 75% in size; note: potency is the fitted concentration of half-maximal effect
# Chain of Muscarinic acetylcholine receptor M1 (Rattus norvegicus) (P08482 whole entry, looked up): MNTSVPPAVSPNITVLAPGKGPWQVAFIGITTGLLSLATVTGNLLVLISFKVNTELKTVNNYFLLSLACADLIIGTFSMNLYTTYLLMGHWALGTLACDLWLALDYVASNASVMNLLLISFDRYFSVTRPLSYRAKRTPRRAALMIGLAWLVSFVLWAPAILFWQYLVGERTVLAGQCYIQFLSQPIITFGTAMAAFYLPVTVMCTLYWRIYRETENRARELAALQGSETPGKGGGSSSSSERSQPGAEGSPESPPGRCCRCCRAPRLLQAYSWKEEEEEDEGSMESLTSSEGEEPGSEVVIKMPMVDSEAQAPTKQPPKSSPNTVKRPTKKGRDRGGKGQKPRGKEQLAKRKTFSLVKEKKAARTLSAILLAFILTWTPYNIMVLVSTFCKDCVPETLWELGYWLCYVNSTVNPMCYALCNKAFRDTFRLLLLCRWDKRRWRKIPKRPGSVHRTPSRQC
# Method in brief: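 Intracellular calcium flux, recorded with Fluo-4 in a kinetic plate reader, served as signal; the response to carbachol at EC80 (100 nM final) was taken as maximal over minimal fluorescence after a 10 min compound pre-incubation in rat M1-CHO cells.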
structure (smiles),measurement,setting,value
CC(C)CN1CC2(CCN(C(=O)c3ccncc3)CC2)C1,Potency,[1],> 20 µM (inactive)
CN1CC[C@@]2(CCCN(C(=O)c3ccco3)C2)C1,Potency,[1],> 20 µM (inactive)
same,Potency,[2],> 11.4 µM (inactive)
COC(=O)NC(=S)Nc1ccccc1NC(=S)NC(=O)OC,"activity change, negative = cytotoxicity",[3],-2.43% (inactive)
same,caspase-3 activation,[4],2.97% (inactive)
same,outcome,[5],inactive
same,Potency,[6],inactive
same,Potency,[7],inactive
same,Potency,[8],inactive
same,Potency,[9],inactive
same,Potency,[10],inactive
same,Potency,[11],inactive
same,Potency,[12],inactive
same,Potency,[13],inactive
same,Potency,[14],inactive
same,activation,[15],7.06% (inactive) and -4.28% (inactive)
same,Potency,[16],inactive
COP(=S)(OC)Oc1ccc([N+](=O)[O-])cc1,"activity change, negative = cytotoxicity",[3],-21.2% (inactive)
same,Potency,[17],inactive
same,caspase-3 activation,[4],4.38% (inactive)
same,outcome,[5],inactive
same,Potency,[18],inactive
same,Potency,[6],inactive
same,Potency,[7],inactive
same,Potency,[8],inactive
same,Potency,[9],inactive
same,Potency,[10],inactive
same,Potency,[11],inactive
same,Potency,[12],inactive
same,Potency,[13],inactive
same,Potency,[14],inactive
O=C(Nc1cccc(F)c1)N1CCC2(CC1)CCN(C(=O)Oc1ccccc1)CC2,Potency,[1],> 20 µM (inactive)
same,Potency,[2],> 11.4 µM (inactive)
ClC1=C(Cl)C2(Cl)C3C4CC(C5OC45)C3C1(Cl)C2(Cl)Cl (stereo unspecified),Potency,[17],inactive
same,caspase-3 activation,[4],28.4% (inactive)
same,Potency,[18],10 µM (active)
same,Potency,[7],39.8 µM (active)
same,Potency,[8],39.8 µM (active)
same,Potency,[11],31.6 µM (active)
same,activation,[15],-5.87% (inactive)
same,Potency,[16],inactive
O=C(O)CNCP(=O)(O)O,Potency,[2],> 11.4 µM (inactive)
CC[C@@H]1[C@@H]2C[C@H]3[C@H]4N(C)c5ccccc5[C@@]45C[C@@H]([C@@H]2[C@@H]5O)N3[C@H]1O,Potency,DFO2036,inactive
c1ccc(N=Nc2ccccc2)cc1,"activity change, negative = cytotoxicity",[3],1.26% (inactive)
same,Potency,[17],inactive
same,outcome,[5],inactive
same,Potency,[18],inactive
same,Potency,[6],inactive
same,Potency,[11],31.6 µM (active)
same,Potency,[13],inactive
same,activation,[15],3.39% (inactive)
same,Potency,[16],inactive
CC(C)N(CC[C@@](C(N)=O)(c1ccccc1)c1ccccn1)C(C)C,Potency,[19],4.47 µM (active) and 3.98 µM (active)
CS(=N)(=O)CC[C@@H](N)C(=O)O (stereo partly specified),Potency,[19],inactive
COc1ccc(OC)c([C@H](O)[C@H](C)N)c1,Potency,[19],inactive
CNC(=O)N(C)c1nnc(C(C)(C)C)s1,Potency,[14],inactive
NC[C@H](O)c1ccc(O)cc1,Potency,[19],inactive
CC(=O)OCC(=O)[C@@H]1CC[C@H]2[C@H]3CC[C@H]4C[C@@H](O)CC[C@]4(C)[C@@H]3C(=O)C[C@@]12C,Potency,DFO2036,inactive
C=CC1CN2CCC1CC2C(OC(=O)OCC)c1ccnc2ccc(OC)cc12 (stereo unspecified),Potency,DFO2036,6.31 µM (active)
Clc1ccc([C@@H](OCCN2CCCCC2)c2ccccc2)cc1,Potency,DFO2036,inactive
CCCCCCCCCc1ccc(O)cc1,Potency,[17],12.6 µM (active)
same,Potency,[18],inactive
same,Potency,[9],inactive
same,Potency,[10],inactive
same,Potency,[12],inactive
same,Potency,[13],inactive
